# About 83,000 compounds went through this panel and 20% of them were active in at least one assay; those are over-represented in the sample as a whole.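 Each cell line was grown in a 96-well plate and treated with one concentration of compound for 48 hours. Values below 10 were considered active.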 Unmarked numbers belong to inactive results. The source made the active and inactive calls.
# Legend:
# Experiment in all cases: NCI-60 one-dose screen, 48 h (100 = growth as untreated, 0 = no growth, -100 = all killed)
# Settings in all cases: 10 µM unless noted
# HT29 colon = system: HT29 colon
# SNB-75 CNS = system: SNB-75 CNS
# U251 CNS = system: U251 CNS
# SK-MEL-5 melanoma = system: SK-MEL-5 melanoma
# UACC-62 melanoma = system: UACC-62 melanoma
# LOX IMVI melanoma = system: LOX IMVI melanoma
# SK-MEL-28 melanoma = system: SK-MEL-28 melanoma
# EKVX NSCLC = system: EKVX NSCLC
# SN12C renal = system: SN12C renal
# UO-31 renal = system: UO-31 renal
# TK-10 renal = system: TK-10 renal
# ACHN renal = system: ACHN renal
# A498 renal = system: A498 renal
# CCRF-CEM leukemia = system: CCRF-CEM leukemia
# MOLT-4 leukemia = system: MOLT-4 leukemia
# SR leukemia = system: SR leukemia
# PC-3 prostate = system: PC-3 prostate
# SK-MEL-2 melanoma = system: SK-MEL-2 melanoma
# CAKI-1 renal = system: CAKI-1 renal
# SNB-19 CNS = system: SNB-19 CNS
Structure (SMILES),growth (HT29 colon),growth (SNB-75 CNS),growth (U251 CNS),growth (SK-MEL-5 melanoma),growth (UACC-62 melanoma),growth (LOX IMVI melanoma),growth (SK-MEL-28 melanoma),growth (EKVX NSCLC),growth (SN12C renal),growth (UO-31 renal),growth (TK-10 renal),growth (ACHN renal),growth (A498 renal),growth (CCRF-CEM leukemia),growth (MOLT-4 leukemia),growth (SR leukemia),growth (PC-3 prostate),growth (SK-MEL-2 melanoma),growth (CAKI-1 renal),growth (SNB-19 CNS)
CCOC(=O)c1c(C)c(C(=O)OCC)n(C)c1C,88.5%,83.6%,99.5%,126%,83.8%,103%,116%,75%,104%,81.2%,78.4%,95.6%,83.9%,84.9%,87.1%,87.8%,,,,
CCN1CCN(c2cc(-c3cn[nH]c3-c3cc(C)cc(OC)c3)nc(-c3cccnc3)n2)CC1,33.4%,75.9%,48.3%,81.9%,102%,56.7%,87.4%,106%,85%,45.8%,105%,73.7%,15.1%,84.5%,52%,7.69% (active),100%,93.6%,73.7%,
CCCCCCCCCCCCNc1ncnc2[nH]ncc12,97.9%,105%,87.7%,36.1%,57.1%,44.6%,100%,51.2%,80.3%,77.7%,88.2%,83.4%,50.4%,68.3%,65.8%,9.74% (active),69.7%,85.9%,66.2%,
CCN(CC)CCCNCCCNc1cc(OC)cc2cccnc12,40%,82.8%,77.9%,92.1%,,80.3%,99.4%,80.7%,,88.1%,112%,101%,76.4%,88.9%,75.6%,79.5%,82.4%,101%,97.6%,
CCN(CC)CCNc1ccc(Cl)cc1Cl,101%,98.5%,102%,103%,112%,102%,118%,113%,113%,87.3%,103%,113%,103%,104%,95.9%,95.1%,97.3%,108%,94.6%,
CCCCCCCCCCCCCCCCN=C(CC(=O)O)C(=O)O,82.1%,91.6%,101%,,,90.5%,103%,113%,,89.8%,83.9%,105%,95.6%,86.1%,79.4%,65.6%,91.9%,92.8%,104%,
CC(CCC(=O)O)(NC(=O)c1ccc([N+](=O)[O-])cc1)C(=O)O (centres undefined),109%,91.6%,104%,101%,109%,97.1%,107%,114%,107%,86.2%,106%,125%,108%,103%,93.6%,95.7%,98.4%,108%,108%,
CCCCCCCC/C=C/CCCCCCCC1=NC(C)(C)CN1CCO,-42.1% (active),,-35.5% (active),3.21% (active),-64.4% (active),-74.6% (active),-68.4% (active),58.5%,60.9%,-44.8% (active),59.5%,24.4%,89.2%,-38.9% (active),-44.4% (active),-43.1% (active),22.8%,-44.4% (active),59.5%,60.5%
